Out of some 53,000 sequences screened, about 3,700 (7%) were called active. Shown is part of a subset that was picked to be rich in actives. Values without a mark were called inactive.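 The calls were made as follows: active = gene knockdowns whose robust z-score for IL-1 alpha signal is at least 2 or at most -2, so actives lie on both sides; inactive = the rest.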
Assay: Components of the Cytosolic LPS Sensing Pathway: Gene Identification via Genome-wide siRNA Screen;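 also: robust z of the log signal after scaling to non-targeting control siRNA wells of the plate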
Conditions: RAW264.7 macrophages, IL-1a HTRF, actives lie on both sides, screened at 100 nM (by protocol), cells primed 5 h with Pam3CSK4 first
Summary of the method: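 Three distinct siRNAs per gene were tested singly at 100 nM in RAW264.7 macrophages. Following Pam3CSK4 priming and 24 hour LipidA transfection, IL-1a secretion was read by HTRF.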

| Sequence | z-score |
| --- | --- |
| CGGACACAUUGACUGAAUATT against Adgrl1 | -1.45 |
| GGUUCACAUGUACAUUAAATT against Cracd | -0.156 |
| CGUGGCUAGGUUAUUUAAATT against Htr1d | 1.01 |
| CUAUCAAGGGCAGUCAACUTT against Olfr1208 | -2.38 (active) |
| GAUCAUCACAGAGGUCCAGTT against Fabp6 | 0.308 |
| GAGGAAGACACUUUUCCUGTT against Atp23 | 0.765 |
| GGUUCUGGAGCAAAUCCACTT against Styk1 | 2.37 (active) |
| GCAGUCACCUUCAAAAAAATT against Zfp960 | 1.08 |
| GCGCACAAAAAACAUGAUATT against Plaat5 | 0.211 |
| GCAUAGCAAUGAAAAUCUATT against Lrit2 | 1.06 |
| GUUUAACUACAACAAUGAGTT against Dcpp1 | 1.23 |
| ACCUUUGUCCUUUUGUUGUTT against Defb15 | 2.01 (active) |
| CCCUUAUUGAUUCUUCAAGTT against Ngp | 0.342 |
| GCACGAAUGCCUUUUUAGATT against Mphosph8 | 0.32 |
| GGUCACCCUGUUUAGGCCUTT against Fgd3 | 0.571 |
| GCCGCACGUUUUUGAGUUGTT against Islr2 | -0.554 |
| GCAAAUCAUUUAGGACCCATT against Amer2 | -2.54 (active) |
| GGCUAUAGGUUUCUGGGAATT against Fzd6 | 4.94 (active) |
| GGGAGAACAGUGUUCAGAGTT against Bhlha15 | -0.151 |
| GGAGCUGUUUUUCCACUCCTT against Phlda2 | -0.337 |
| GCUAUAGAUUCCUCUGCCATT against Olfr1098 | -0.525 |
| GGCCAAAGUACUUUGUUCCTT against Pdpr | 3.63 (active) |

| Sequence | z-score |
| --- | --- |
| CGGUGAUGGUUCAUUUGCATT against Zmiz2 | 1.36 |
| GGGAAUGACUCCACAUUGCTT against Limd1 | 2.01 (active) |
| CCGUUCUGGCACAGAACAGTT against A830005F24Rik | 1.41 |
| GGAAAUUUGGAAAUUGCCUTT against Ntm | 2.46 (active) |
| GGAUAUCGAGGAGAUGAUCTT against Aoc3 | -2.17 (active) |
| GGGCUUGUAGAUGUGCGUATT against Hic2 | 3.32 (active) |
| GGUAGUGAUUACGAACCAATT against Hey1 | 0.605 |
| GGACAAGUGUCAGAUAUCATT against Asah2 | -2.02 (active) |
| GGACUUCUACACCUCGAAATT against Amz2 | -1.05 |
| GCUUAAGGGAUAACAUAUUTT against Svs2 | -0.756 |
| GGAAAGUUCUAAUGUUCAUTT against Sumo1 | 1.55 |
| GGAAAGAAGAUCGAUUACATT against Atp11c | 2.22 (active) |
| GCUAUGCAAAUGGUGUCAATT against Fcnb | -0.147 |
| GGUUAUUGAUGUGACGAUGTT against Rem2 | 1.36 |
| GGAAGGCCAUUUCAACUAATT against Olfr1367 | 1.54 |
| GGUACCGUCAGUUGUCCUATT against Rnf4 | -1.86 |
| GCUGGCUUCAUUUUACUUATT against Degs1 | 0.126 |
| GGCAAUGAGACAAUUGUCATT against Cpe | -0.638 |
| GGGUAGAAAAGUGCAAUUUTT against Has2 | 0.0317 |
| CCACUUCUUUCCAUGAACUTT against Slc6a4 | 0.7 |
| GGCUGAAUCGGCAUUUCCATT against Klhdc3 | -0.184 |
| GGAACUCACACAGAACCAATT against Bloc1s6 | 6.84 (active) |

| Sequence | z-score |
| --- | --- |
| GGUGUUGAAAGUCAUUGUGTT against Med27 | -0.196 |
| GCUUUAAUUGUGAAAGCACTT against Miga1 | -2.26 (active) |
| GGUAGAUCCUAUCCUGUCUTT against Foxo4 | -2.57 (active) |
| GGAGUUGAUAAUAUGGUGGTT against Uck1 | 0.712 |
| CCCAACACAAUAUUUGCCATT against Nfyc | 0.019 |
| GGCAGUAGCCUUGUCUGUCTT against Prrx2 | -1.42 |
| GGAAGCGGGAGAUAGAGGATT against Xpo6 | -0.108 |
| CGUAUCAACAUCUCAGAAGTT against Pcbp2 | -0.632 |
| CCCACCUUCCGACUUGAAUTT against Col12a1 | -1.12 |
| GGUAUCAGACAGCUGUAACTT against Mptx1 | 0.359 |
| AAGAAUACUCAGAUCAGUUTT against Magee2 | 0.111 |
| CCAGCAAAUGAGAGGUCUGTT against Olfr1024 | 0.676 |
| CCAUAUAGCCUCAAAAUCGTT against Acat2 | -0.395 |
| GGUUCACAGUAACCAUUGGTT against Zc3h18 | -2.45 (active) |
| GGAUGCUUGUGCAAAGAUGTT against Anks1b | 0.862 |
| GGCCCAGCAUGCAAGUUAUTT against Sh2d2a | 2.17 (active) |
| GGAGAUAGGAUUGCUUGCATT against Mthfd1l | -2.3 (active) |
| GGAAGAAAUGUACAAACUGTT against Spg21 | 1.63 |
| GGUACUUUUACUCCCGAAGTT against Lgals3bp | -2.05 (active) |
| GGGCAAACCCAAGACCUUATT against Sgms2 | -0.0749 |
| GCAUCAGAGGGAUUUCACUTT against Slc35d3 | -2.68 (active) |
| GGAUGAAAGCAAAGACAAGTT against Zscan21 | 2.63 (active) |

| Sequence | z-score |
| --- | --- |
| GGAUUAGUGCAGGAAUCAATT against Rel | 0.922 |
| GCCGCAUCCACACAUCUCUTT against Daam2 | 0.465 |
| GGAAAUCAGAGAGAAGAUGTT against Nubp1 | -1.53 |
| GGCUCCUGUAAUGCUAACUTT against Zfp715 | -0.191 |
| GGUGUUGGAUUCCAAUCCCTT against Uba5 | -0.462 |
| GGCUUUAACAUCAAAGCAATT against Mgarp | 0.0459 |
| GCUGACAAAACUGCUAAACTT against Ctnnb1 | 0.948 |
| GGAUUCUCCAGACACCUUGTT against Styxl1 | -0.704 |
| GGUCUUCAACAACAUUAUCTT against Hid1 | 1 |
| GGUGUCUGGAGGGAGAUUUTT against Peli3 | 0.245 |
| GGAGCAUUUGUUUCCAAGATT against Cd38 | -1.33 |
| GCCUUGUAGACCAGUUCUATT against 9530085L02Rik | 2.15 (active) |
| GGUUACUAGAAAAGUGUUGTT against Olfr1489 | 1.41 |
| GGACCUGUAUUCACACCUUTT against Wdr61 | 0.0931 |
| GGUAUUGGAAAGUAGAAACTT against Igflr1 | 0.515 |
| GGAAAUUACUUUGAUACUCTT against Rfx3 | 1.5 |
| GCUUCGAGAACUUUCUCCCTT against Nrtn | 0.818 |
| GCACUUACUCUUCAACGGGTT against Yae1d1 | 1.87 |
| GGCGGCACAAAUUGUUUUUTT against Gimap9 | -2.03 (active) |
| GGAUUUGAGGUUUUAGGAATT against Qtrt2 | -0.0174 |
| GCCACAACUUAAUUUUCUGTT against Nav3 | -0.305 |
| CCGAGUAUAUCUAUAAUAGTT against Ear14 | -0.607 |

| Sequence | z-score |
| --- | --- |
| GCCAUGUUUAAGCAAUUGUTT against Vsx1 | -0.575 |
| GGAGUACUGGGCAUAUAAATT against Slc29a3 | -0.324 |
| GCAGCAGACACUCUGUACATT against Pcbp4 | -0.0747 |
| CCAAGAUUCAUAAGAAGGCTT against Tas2r131 | 0.646 |
| CCAACAGCAACGAUGACAATT against Thoc5 | -2.94 (active) |
| GGAGAGUAAAUACCGACAGTT against Homer2 | -0.133 |
| GGACCUGAACACAGCUACUTT against Stoml1 | 1.04 |
| GGACAGUGUGUUUUCUUGUTT against Ankle1 | 0.551 |
| GGAAAAAGAUAGAACCAGATT against Larp1b | -0.177 |
| GCAACUCAGAAUGUAGUGUTT against Gnai1 | 0.298 |
| GGGUCAGCCAAAGGAAAAUTT against Nlrc3 | -0.193 |
| GGAGAAAGUGAUUGACAUATT against Lpin2 | -0.0579 |
| GAUGGACAAACGGAAGUGCTT against Iapp | 0.322 |
| GGUUCUGAAGAUGGAGGUUTT against Ttbk2 | 1.22 |
| GGCCCAAGAGCAUUCUGGATT against Slc25a19 | 0.552 |
| GGUCAUCCCAUCUUACAAATT against 4933431E20Rik | 0.649 |
| GCCUGUCAUGGUUAUGACCTT against Shbg | -0.803 |
| GGCGGCAAGCAACAACAAUTT against Ssbp1 | 0.155 |
| GGGUUUAAUCAUGAUAGAATT against Tet2 | -0.583 |
| GCGUAAGCAGCAAGAUGGATT against Ash2l | 1.21 |

— PubChem BioAssay AID1508600 (Functional Genomics Laboratory (NCATS/FGL), 2020)
